In PubChem BioAssay one finds log fold change Tl+ flux data, which are given here for 27 molecules.

Calls of active or inactive are those of the source.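 How the source made its calls: active means thallium flux through the channel raised or lowered by more than 3 SD from vehicle-only wells, actives on both sides; inactive means the rest.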

The subject of this experiment is F380Y/beta2Delta. Briefly: BK channel mutant inhibitors and activators – cell-based, U2OS BacMam, thallium flux, beta subunits, selectivity assay, profiling panel (AID 1259406).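 Further: initial slope of Thallos dye fluorescence rise after thallium is added; log ratio against the mean of 0.3% DMSO vehicle wells on the same plate.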 The conditions noted are these: U2OS BacMam BK variants, at 30 µM.
`O=C1N=C(O)CN1N=Cc1ccc(-c2ccc([N+](=O)[O-])cc2)o1`: the log fold change Tl+ flux was 0.0246 (inactive).

Consider `CC(=O)O[C@@]12CO[C@@H]1C[C@H](O)[C@@]1(C)C(=O)[C@H](O)C3=C(C)[C@@H](OC(=O)[C@H](O)[C@@H](NC(=O)OC(C)(C)C)c4ccccc4)C[C@](O)([C@@H](OC(=O)c4ccccc4)[C@H]21)C3(C)C`, for which the log fold change Tl+ flux is -0.0313 (inactive).

In the case of `CC1c2cccc(O)c2C(O)=C2C(=O)[C@]3(O)C(O)=C(C(N)=O)C(=O)[C@@H](N(C)C)[C@@H]3C[C@@H]21` (some centres not stated), the log fold change Tl+ flux was 0.00306 (inactive).

In the case of `CO[C@H]1C=CO[C@@]2(C)Oc3c(C)c(O)c4c(O)c(c(C=NN5CCN(C6CCCC6)CC5)c(O)c4c3C2=O)NC(=O)C(C)=CC=C[C@H](C)[C@H](O)[C@@H](C)[C@@H](O)[C@@H](C)[C@H](OC(C)=O)[C@@H]1C`, the log fold change Tl+ flux was 0.0273 (inactive).

On to `C=CC1=C(C(=O)O)N2C(=O)[C@@H](NC(=O)C(=NO)c3csc(N)n3)[C@H]2SC1`, for which the log fold change Tl+ flux is 0.0258 (inactive).

`C[C@H]1O[C@@H](O[C@H]2[C@@H](O)C[C@H](O[C@H]3[C@@H](O)C[C@H](O[C@H]4CC[C@@]5(C)[C@H](CC[C@@H]6[C@@H]5C[C@@H](O)[C@]5(C)C(C7=CC(=O)OC7)CC[C@]65O)C4)O[C@@H]3C)O[C@@H]2C)C[C@H](O)[C@@H]1O` (some centres not stated): the log fold change Tl+ flux is 0.00458 (inactive).

For `CON=C(C(=O)N[C@@H]1C(=O)N2C(C(=O)O)=C(COC(N)=O)CS[C@H]12)c1ccco1`, the log fold change Tl+ flux is 0.00116 (inactive).

In the case of `Cc1cc(=O)oc2cc(NC(=O)C3CCC(=O)N3)ccc12` (configuration not stated), the log fold change Tl+ flux was -0.0131 (inactive).

Take `N[C@@H](C(=O)N[C@@H]1C(=O)N2C(C(=O)O)=C(CSc3cn[nH]n3)CS[C@H]12)c1ccc(O)cc1` (tested in a mixture with another compound): the log fold change Tl+ flux was 0.00568 (inactive).

For the molecule `CN1CCN2c3ncccc3Cc3ccccc3[C@@H]2C1`, the log fold change Tl+ flux is 0.0643 (inactive).

With `C=CC[C@@H]1C=C(C)C[C@H](C)C[C@H](OC)[C@H]2O[C@@](O)(C(=O)C(=O)N3CCCC[C@H]3C(=O)O[C@H](/C(C)=C/[C@@H]3CC[C@@H](O)[C@H](OC)C3)[C@H](C)[C@@H](O)CC1=O)[C@H](C)C[C@@H]2OC`, the log fold change Tl+ flux was -0.629 (active).

Regarding `CO[C@H]1C=CO[C@@]2(C)Oc3c(C)c(O)c4c(O)c(c5c(c4c3C2=O)NC2(CCN(CC(C)C)CC2)N=5)=NC(=O)C(C)=CC=C[C@H](C)[C@H](O)[C@@H](C)[C@@H](O)[C@@H](C)[C@H](OC(C)=O)[C@@H]1C`, the log fold change Tl+ flux was -0.052 (inactive).

For `CN(C)S(=O)(=O)c1ccc2c(c1)/C(=C\CCN1CCNCC1)c1ccccc1S2`, the log fold change Tl+ flux was -0.0723 (inactive).

In the case of `CCC(=O)NS(=O)(=O)c1ccc(-c2c(-c3ccccc3)noc2C)cc1`, the log fold change Tl+ flux is 0.000846 (inactive).

Turning to `C[C@]12C=CC(=O)C=C1CC[C@@H]1[C@@H]2[C@@H](O)C[C@@]2(C)[C@H]1CC[C@]2(O)C(=O)COC(=O)CCC(=O)O`, the log fold change Tl+ flux was 0.00204 (inactive).

With `CN(C)CC/C=C1/c2ccccc2COc2ccccc21`, the log fold change Tl+ flux is 0.0845 (active).

For the molecule `CC(=O)NCCCCCCNC(C)=O`, the log fold change Tl+ flux was -0.0186 (inactive).

Regarding `CO[C@H]1C=CO[C@@]2(C)Oc3c(C)c(O)c4c(O)c(c5c(nc6cc(C)ccn65)c4c3C2=O)NC(=O)C(C)=CC=C[C@H](C)[C@H](O)[C@@H](C)[C@@H](O)[C@@H](C)[C@H](OC(C)=O)[C@@H]1C`, the log fold change Tl+ flux is -0.411 (active).

As for `CO[C@H]1O[C@@H]2O[C@@]3(C)CC[C@H]4[C@H](C)CC[C@@H]([C@H]1C)[C@@]24OO3`, the log fold change Tl+ flux is -0.0746 (active).

Take `CC(C)CC(NC(=O)C(COC(C)(C)C)NC(=O)C(Cc1ccc(O)cc1)NC(=O)C(CO)NC(=O)C(Cc1c[nH]c2ccccc12)NC(=O)C(Cc1cnc[nH]1)NC(=O)C1CCC(=O)N1)C(=O)N[C@@H](CCCN=C(N)N)C(=O)N1CCCC1C(=O)NNC(N)=O` (some centres not stated): the log fold change Tl+ flux is -0.0184 (inactive).

As to `COCCCCC(=NOCCN)c1ccc(C(F)(F)F)cc1`, the log fold change Tl+ flux is -0.0598 (inactive).

On to `CCN(CC)CCOc1ccc(C(=C(Cl)c2ccccc2)c2ccccc2)cc1`, for which the log fold change Tl+ flux is 0.0152 (inactive).

`CO[C@H]1/C=C/O[C@@]2(C)Oc3c(C)c(O)c4c(O)c(c(C=NN5CCN(C6CCCC6)CC5)c(O)c4c3C2=O)NC(=O)/C(C)=C\C=C\[C@H](C)[C@H](O)[C@@H](C)[C@@H](O)[C@@H](C)[C@H](OC(C)=O)[C@@H]1C`: the log fold change Tl+ flux is 0.179 (active).

With `O=C1CN(N=Cc2ccc([N+](=O)[O-])o2)C(=O)N1`, the log fold change Tl+ flux was -0.0429 (inactive).

As for `C=CC1=C(C(=O)O)N2C(=O)[C@@H](NC(=O)C(=NOCC(=O)O)c3csc(N)n3)[C@H]2SC1`, the log fold change Tl+ flux was 0.02 (inactive).

As for `COc1cc(N)c(Cl)cc1C(=O)N[C@@H]1CCN(CCCOc2ccc(F)cc2)C[C@@H]1OC`, the log fold change Tl+ flux was 0.0148 (inactive).

Regarding `COCC1=C(C(=O)OC(C)OC(=O)OC(C)C)N2C(=O)[C@@H](NC(=O)C(=NOC)c3csc(N)n3)[C@H]2SC1` (some centres not stated), the log fold change Tl+ flux is 0.0192 (inactive).
